# ± gives the standard deviation of the averaged measurements.
# What was measured:
# Assay in all cases: promoter activity interaction Z-score (Lux/OD deviation from empty-vector control); higher = stronger promoter induction by the compound
# [1] = test system: E. coli BW25113 acrABp lux reporter
# In short: (§1)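 Reporter strains of E. coli BW25113 grew at 37°C in 40 µl LB Lennox in 384-well plates. Readings of OD600 and luminescence were taken every 30 min over 12 h, integrated over 0–8 h (wild type) or 1–9 h (deletion strains), and wells below 10% of the median growth value were excluded. Scores are Z-transformed residuals of growth-normalised luminescence from a fit against a control.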
# [2] = test system: E. coli BW25113 micFp lux reporter
# In short: as §1
# [3] = test system: E. coli BW25113 ompFp lux reporter
# In short: as §1
# [4] = test system: E. coli BW25113 robp lux reporter
# In short: as §1
# [5] = test system: E. coli BW25113 soxSp lux reporter
# In short: as §1
# [6] = test system: E. coli BW25113 tolCp lux reporter
# In short: as §1
# [7] = 0.063 µg/ml, genetic background: wild type
# [8] = 0.063 µg/ml, genetic background: ΔmarA
# [9] = 0.063 µg/ml, genetic background: Δrob
# [10] = 0.063 µg/ml, genetic background: ΔsoxS
# [11] = 0.13 µg/ml, genetic background: wild type
# [12] = 0.13 µg/ml, genetic background: ΔmarA
# [13] = 0.13 µg/ml, genetic background: Δrob
# [14] = 0.13 µg/ml, genetic background: ΔsoxS
# [15] = 0.25 µg/ml, genetic background: wild type
# [16] = 0.25 µg/ml, genetic background: ΔmarA
# [17] = 0.25 µg/ml, genetic background: Δrob
# [18] = 0.25 µg/ml, genetic background: ΔsoxS
# [19] = 0.51 µg/ml, genetic background: wild type
# [20] = 0.51 µg/ml, genetic background: ΔmarA
# [21] = 0.51 µg/ml, genetic background: Δrob
# [22] = 0.51 µg/ml, genetic background: ΔsoxS
smiles,measurement,setting,value
N=C(NCCCCCCNC(=N)NC(=N)Nc1ccc(Cl)cc1)NC(=N)Nc1ccc(Cl)cc1 [Chlorhexidine],promoter activity interaction Z-score,[1]; [7],0.528 ± 0.15
same,promoter activity interaction Z-score,[1]; [8],0.456 ± 1.1
same,promoter activity interaction Z-score,[1]; [9],-0.0468 ± 0.34
same,promoter activity interaction Z-score,[1]; [10],-0.413 ± 0.67
same,promoter activity interaction Z-score,[1]; [11],0.229 ± 0.18
same,promoter activity interaction Z-score,[1]; [12],-0.312 ± 0.48
same,promoter activity interaction Z-score,[1]; [13],-0.0734 ± 0.14
same,promoter activity interaction Z-score,[1]; [14],0.339 ± 0.46
same,promoter activity interaction Z-score,[1]; [15],0.27 ± 0.26
same,promoter activity interaction Z-score,[1]; [16],-0.147 ± 0.57
same,promoter activity interaction Z-score,[1]; [17],0.135 ± 0.15
same,promoter activity interaction Z-score,[1]; [18],0.108 ± 0.19
same,promoter activity interaction Z-score,[1]; [19],-0.0541 ± 0.33
same,promoter activity interaction Z-score,[1]; [20],0.0169 ± 0.15
same,promoter activity interaction Z-score,[1]; [21],0.0299 ± 0.11
same,promoter activity interaction Z-score,[1]; [22],0.236 ± 0.23
same,promoter activity interaction Z-score,[2]; [7],-0.138 ± 0.035
same,promoter activity interaction Z-score,[2]; [8],0.119 ± 0.018
same,promoter activity interaction Z-score,[2]; [9],-0.0387 ± 0.0014
same,promoter activity interaction Z-score,[2]; [10],-0.423 ± 0.21
same,promoter activity interaction Z-score,[2]; [11],-0.207 ± 0.061
same,promoter activity interaction Z-score,[2]; [12],-0.0564 ± 0.12
same,promoter activity interaction Z-score,[2]; [13],-0.0382 ± 0.027
same,promoter activity interaction Z-score,[2]; [14],-0.0137 ± 0.079
same,promoter activity interaction Z-score,[2]; [15],0.112 ± 0.098
same,promoter activity interaction Z-score,[2]; [16],-0.0647 ± 0.035
same,promoter activity interaction Z-score,[2]; [17],-0.172 ± 0.038
same,promoter activity interaction Z-score,[2]; [18],-0.0807 ± 0.32
same,promoter activity interaction Z-score,[2]; [19],-0.4228 ± 0.0029
same,promoter activity interaction Z-score,[2]; [20],-0.153 ± 0.15
same,promoter activity interaction Z-score,[2]; [21],-0.204 ± 0.03
same,promoter activity interaction Z-score,[2]; [22],0.196 ± 0.032
same,promoter activity interaction Z-score,[3]; [7],0.348 ± 0.12
same,promoter activity interaction Z-score,[3]; [8],0.307 ± 0.032
same,promoter activity interaction Z-score,[3]; [9],0.502 ± 0.096
same,promoter activity interaction Z-score,[3]; [10],0.129 ± 0.63
same,promoter activity interaction Z-score,[3]; [11],0.528 ± 0.026
same,promoter activity interaction Z-score,[3]; [12],-0.185 ± 0.099
same,promoter activity interaction Z-score,[3]; [13],0.2991 ± 0.00077
same,promoter activity interaction Z-score,[3]; [14],0.714 ± 0.18
same,promoter activity interaction Z-score,[3]; [15],0.176 ± 0.12
same,promoter activity interaction Z-score,[3]; [16],0.161 ± 0.18
same,promoter activity interaction Z-score,[3]; [17],0.332 ± 0.15
same,promoter activity interaction Z-score,[3]; [18],0.376 ± 0.19
same,promoter activity interaction Z-score,[3]; [19],0.552 ± 0.14
same,promoter activity interaction Z-score,[3]; [20],0.909 ± 0.66
same,promoter activity interaction Z-score,[3]; [21],0.866 ± 0.037
same,promoter activity interaction Z-score,[3]; [22],1.02 ± 0.32
same,promoter activity interaction Z-score,[4]; [7],0.375 ± 0.078
same,promoter activity interaction Z-score,[4]; [8],0.214 ± 0.35
same,promoter activity interaction Z-score,[4]; [9],0.423 ± 0.27
same,promoter activity interaction Z-score,[4]; [10],0.406 ± 0.057
same,promoter activity interaction Z-score,[4]; [11],0.674 ± 0.55
same,promoter activity interaction Z-score,[4]; [12],-0.0996 ± 0.54
same,promoter activity interaction Z-score,[4]; [13],0.374 ± 0.39
same,promoter activity interaction Z-score,[4]; [14],0.814 ± 0.61
same,promoter activity interaction Z-score,[4]; [15],0.416 ± 0.24
same,promoter activity interaction Z-score,[4]; [16],-0.53 ± 0.44
same,promoter activity interaction Z-score,[4]; [17],0.48 ± 0.31
same,promoter activity interaction Z-score,[4]; [18],0.422 ± 0.89
same,promoter activity interaction Z-score,[4]; [19],-0.214 ± 0.33
same,promoter activity interaction Z-score,[4]; [20],0.504 ± 0.37
same,promoter activity interaction Z-score,[4]; [21],0.258 ± 0.6
same,promoter activity interaction Z-score,[4]; [22],0.18 ± 0.19
same,promoter activity interaction Z-score,[5]; [7],-0.0504 ± 0.14
same,promoter activity interaction Z-score,[5]; [8],0.0857 ± 0.028
same,promoter activity interaction Z-score,[5]; [9],0.21 ± 0.1
same,promoter activity interaction Z-score,[5]; [10],0.0523 ± 0.26
same,promoter activity interaction Z-score,[5]; [11],0.0248 ± 0.062
same,promoter activity interaction Z-score,[5]; [12],0.0401 ± 0.18
same,promoter activity interaction Z-score,[5]; [13],-0.0238 ± 0.042
same,promoter activity interaction Z-score,[5]; [14],0.276 ± 0.16
same,promoter activity interaction Z-score,[5]; [15],0.0242 ± 0.039
same,promoter activity interaction Z-score,[5]; [16],0.138 ± 0.13
same,promoter activity interaction Z-score,[5]; [17],0.236 ± 0.22
same,promoter activity interaction Z-score,[5]; [18],0.165 ± 0.005
same,promoter activity interaction Z-score,[5]; [19],-0.166 ± 0.08
same,promoter activity interaction Z-score,[5]; [20],0.198 ± 0.063
same,promoter activity interaction Z-score,[5]; [21],-0.014 ± 0.063
same,promoter activity interaction Z-score,[5]; [22],-0.0376 ± 0.072
same,promoter activity interaction Z-score,[6]; [7],0.313 ± 0.44
same,promoter activity interaction Z-score,[6]; [8],0.0546 ± 1.2
same,promoter activity interaction Z-score,[6]; [9],0.212 ± 0.98
same,promoter activity interaction Z-score,[6]; [10],0.135 ± 0.81
same,promoter activity interaction Z-score,[6]; [11],0.112 ± 0.076
same,promoter activity interaction Z-score,[6]; [12],-0.214 ± 1.4
same,promoter activity interaction Z-score,[6]; [13],-0.155 ± 0.64
same,promoter activity interaction Z-score,[6]; [14],0.18 ± 2
same,promoter activity interaction Z-score,[6]; [15],-0.564 ± 0.81
same,promoter activity interaction Z-score,[6]; [16],-0.365 ± 0.86
same,promoter activity interaction Z-score,[6]; [17],0.568 ± 0.35
same,promoter activity interaction Z-score,[6]; [18],0.574 ± 0.065
same,promoter activity interaction Z-score,[6]; [19],-0.539 ± 0.4
same,promoter activity interaction Z-score,[6]; [20],0.431 ± 0.064
same,promoter activity interaction Z-score,[6]; [21],-0.613 ± 0.62
same,promoter activity interaction Z-score,[6]; [22],0.378 ± 0.96

# Source: the supplement of paper PMC12282887
